# Test results from the supplement of paper PMC10811239.
# System: LEGO organoid PTN (PTEN-/-; TP53-/-; NF1-/-)
# Experiment: bioluminescence (viable cell) signal fold change after vs before treatment, normalised to DMSO (ratio); higher = more tumour cell growth / less inhibition
# Conditions: 10 µM; treatment time 6 days
# Procedure: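 Luc2-labelled iPSC-derived glioblastoma-like organoids (LEGOs, genotypes PT = PTEN-/-;TP53-/-, PTCC = plus CDKN2A/B-/-, PTN = plus NF1-/-) were treated with 10 uM drug for 6 days (applied every other day) at 37 C. Bioluminescence imaging was done before treatment and 2 days after the last dose. BLI signals were normalised to the DMSO control on the same day and then to the pre-treatment signal (N=3).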
row,Structure (SMILES),bioluminescence
1,CCC1(c2ccc(N)cc2)CCC(=O)NC1=O (configuration not stated) [Aminoglutethimide],1.07
2,NCC(CC(=O)O)c1ccc(Cl)cc1 (configuration not stated) [Baclofen],1.95
3,Cc1n[nH]cc1-c1cc2[nH]c([C@@H]3CC4CCN3CC4)nc(=O)c2s1 [Simurosertib],1.05
4,CN[C@@H]1C[C@H]2O[C@@](C)([C@@H]1OC)n1c3ccccc3c3c4c(c5c6ccccc6n2c5c31)C(=O)NC4 [Staurosporine],0
5,COc1cc2c(cc1OC)[C@@H]1CC(=O)[C@@H](CC(C)C)CN1CC2.COc1cc2c(cc1OC)[C@H]1CC(=O)[C@H](CC(C)C)CN1CC2 [Tetrabenazine],0.557
6,COc1ccc(C(CN(C)C)C2(O)CCCCC2)cc1.Cl (configuration not stated) [Venlafaxine hydrochloride],1.33
7,NCC1(CC(=O)O)CCCCC1 [Gabapentin],0.585
8,Cc1cccc([C@H](C)c2cnc[nH]2)c1C.Cl [Dexmedetomidine HCl],0.581
9,CCN(C)C(=O)Oc1cccc([C@H](C)N(C)C)c1.O=C(O)[C@H](O)[C@@H](O)C(=O)O [Rivastigmine tartrate],1.33
10,CC[C@@H](C(N)=O)N1CCCC1=O [Levetiracetam],0.81
11,CCOC(=O)c1cncn1[C@H](C)c1ccccc1 [Etomidate],2.17
12,CC(C)c1cccc(C(C)C)c1O [Propofol],1.2
13,Cl.Cn1c(CCCC(=O)O)nc2cc(N(CCCl)CCCl)ccc21 [Bendamustine hydrochloride],1.14
14,CN(C)C(=O)Oc1ccc[n+](C)c1.[Br-] [Mestinon],0.642
15,CC(C)C[C@H]1C(=O)N2CCC[C@H]2[C@]2(O)O[C@](NC(=O)[C@@H]3C[C@@H]4c5cccc6[nH]cc(c56)C[C@H]4N(C)C3)(C(C)C)C(=O)N12.CC(C)[C@@]1(NC(=O)[C@@H]2C[C@@H]3c4cccc5[nH]cc(c45)C[C@H]3N(C)C2)O[C@@]2(O)[C@@H]3CCCN3C(=O)[C@H](Cc3ccccc3)N2C1=O.CC(C)[C@H]1C(=O)N2CCC[C@H]2[C@]2(O)O[C@](NC(=O)[C@@H]3C[C@@H]4c5cccc6[nH]cc(c56)C[C@H]4N(C)C3)(C(C)C)C(=O)N12.CCC(C)[C@H]1C(=O)N2CCC[C@H]2[C@]2(O)O[C@](NC(=O)[C@@H]3C[C@@H]4c5cccc6[nH]cc(c56)C[C@H]4N(C)C3)(C(C)C)C(=O)N12.CS(=O)(=O)O [Dihydroergotoxine mesylate],1.88
16,CCN(C)C(=O)Oc1cccc([C@H](C)N(C)C)c1 [Rivastigmine],1.18
17,O=C(O)CCCc1ccc(N(CCCl)CCCl)cc1 [Chloroambucil],1.36
